Source: PubChem (National Center for Advancing Translational Sciences (NCATS))
Only some compounds are listed: those with a hit (about 15% of all), similar ones and a draw of the others.
Sm TGR inh: S. mansoni TGR enzyme inhibition; 3% of 360,000 active; Potency, µM (titrated, usually from 114 µM), for inactives: at the top dose activity change, negative = inhibition, hits mostly inhibitors; Q962Y6; AID 485364; purified TGR, DTNB reduction, TNB absorbance 405 nm; further: potency means the concentration at half of the fitted maximal effect; on the % scale 0 is the no-effect control and ±100 the full control effect; nearly all actives have a fitted effect of over 60% in size
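Kinetic colorimetric format: TGR-catalysed, NADPH-driven DTNB reduction monitored via TNB absorbance. Enzyme dispensed at 20 nM; compound exposure 15 min at room temperature before reaction start.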
SARS PLP yeast: blocks SARS-CoV papain-like protease in a yeast assay | S. cerevisiae expressing SARS-CoV PLpro, growth rescue | Potency, µM (doses to about 32.9 µM), inactives show at the top dose activity, positive = growth rescue, actives largely listed as activators | 0.19% of 330,000 active; calls by dose curve; further: potency means the concentration at half of the fitted maximal effect; 0% is about no effect; nearly all actives have a fitted effect of over 55% in size
Pf growth 48h: inhibits P. falciparum growth in the first generation, 48 h; P. falciparum luciferase growth in erythrocytes, 48 h; 5.9% of 310,000 active; Potency, µM (highest dose often 28.7 µM), for inactives: at the top dose activity change, negative = inhibition, hits mostly inhibitors; further: potency means the concentration at half of the fitted maximal effect; on the % scale 0 is the no-effect control and ±100 the full control effect
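Growth was read as firefly luciferase luminescence after a 48 h, 37 C, 5% CO2 exposure of compounds to reporter-bearing P. falciparum cultures (0.1% parasitemia, 2% hematocrit final) in Albumax-supplemented RPMI 1640.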
HCV inhibitor: inhibitors of hepatitis C virus infection; AID 651820; Huh7.5.1 HCVcc-Cre infection, luciferase reporter, 44 h; Potency, µM (doses to about 41.8 µM), for inactives: at the highest dose activity change, negative = inhibition, most hits filed as inhibitors; 3.4% of 340,000 active; further: potency means the concentration at half of the fitted maximal effect; on the % scale 0 is the no-effect control and ±100 the full control effect
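Reporter virus HCVcc-Cre (~0.5 moi) infects cells exposed to compound; seeding density 1,000 cells/well with 4 h settling beforehand. Luminescence, 15 sec read, taken 44 h post-infection following a 15 min RT substrate incubation.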
HCMV inh: human cytomegalovirus inhibition | HFF cells, HCMV-luciferase reporter, 72 h; stronger effect = lower value | activity change, negative = inhibition, % at 57.5 µM | 4.5% of 410,000 active | AID 1259415; in the data active means activity change below about -60%; inconclusive means no clear call, values can overlap the other calls; inactive means above about -39%; further: on the % scale 0 is the no-effect control and ±100 the full control effect
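HFF cells seeded 16 h at 37C, treated with compounds, infected with luciferase-reporter HCMV at MOI 1 PFU/cell; luciferase read at 72 h post infection, normalized to buffer-only and Salinomycin controls.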
Pf growth 96h: P. falciparum growth inhibition at 96 hour, primary screen for plastid delayed-death inhibitors; Potency, µM (titrated, usually from 28.7 µM), for inactives: top-dose activity change, negative = inhibition, hits mostly inhibitors; 6.9% of 320,000 active; AID 504834; P. falciparum luciferase reporter growth, 96 h; further: potency means the concentration at half of the fitted maximal effect; on the % scale 0 is the no-effect control and ±100 the full control effect
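Two parasite generations (96 h, 37 C, 5% CO2) of compound exposure in infected erythrocytes (0.05% parasitemia, 2% hematocrit). Luciferase-reporter P. falciparum; decreased luminescence indicates inhibited growth, aimed at apicoplast-acting delayed death.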
An asterisk follows results filed as active; ! = not active in a repeat; [ ] = another dose, or the depositor's remark. Unless noted, the call rests on the fitted dose curve; in most records, active means well fitted curve in the direction sought with a large enough effect; inconclusive means small, poorly fitted or top-dose-only effect, or another doubt; inactive means no such curve, though single readings can be large; an effect the other way counts as inactive or inconclusive.

Cc1ccc2c(c1)NC(=O)CC(c1ccccc1)=N2 was read as Sm TGR inh -3%, SARS PLP yeast -21%, Pf growth 48h 116%, HCV inhibitor 3.2µM*, HCMV inh inconclusive and Pf growth 96h -16%.
`NS(=O)(=O)c1ccc(CCNC(=O)CSCC(=O)Nc2ccc(Cl)cc2)cc1` gave Sm TGR inh -5%, SARS PLP yeast 4%, Pf growth 48h -2%, HCV inhibitor inconclusive, HCMV inh 55 and Pf growth 96h inconclusive.
For Cc1cccc(Nc2nnc(SC3CCOC3=O)s2)c1C (stereo not given) the results were Sm TGR inh 7%, SARS PLP yeast 4%, Pf growth 48h 16%, HCV inhibitor 10%, HCMV inh -81* and Pf growth 96h 16%.
For C/C=C(\C)C(=O)NCCN1C2=NC[C@@H](C)N2C[C@H]1Cc1ccc(O)cc1 the results were Sm TGR inh inconclusive, SARS PLP yeast 1%, Pf growth 48h 51%, HCV inhibitor -11%, HCMV inh -4 and Pf growth 96h 50%.
Cn1cc(C(=O)Cc2ccccc2)c2ccccc21 was read as Sm TGR inh 0%, SARS PLP yeast 24%, Pf growth 48h -13%, HCV inhibitor inconclusive, HCMV inh -67* and Pf growth 96h inconclusive.
For O=C1[C@@H]2Cc3c([nH]c4ccccc34)C(c3ccc([N+](=O)[O-])cc3)N2C(=O)CN1C1CC1 (stereo not given in full) the results were Sm TGR inh 12%, SARS PLP yeast -1%, Pf growth 48h 10%[0.00184 µM], HCV inhibitor inconclusive, HCMV inh 13 and Pf growth 96h inconclusive.
Screening Nc1c(C(=O)NCc2ccco2)c2nc3ccccc3nc2n1CCN1CCCCC1 returned Sm TGR inh -18%, SARS PLP yeast -1%, Pf growth 48h inconclusive, HCV inhibitor inconclusive, HCMV inh -68* and Pf growth 96h 9.3µM*.
Screening O=C(COc1ccc(Br)cc1)NNC(=O)c1cc(S(=O)(=O)N2CCOCC2)ccc1Cl returned HCV inhibitor -4% and HCMV inh -25.
For CCCn1c(C(O)c2cccc(OC)c2)nc2ccccc21 (stereo not given) the results were Sm TGR inh -16%, SARS PLP yeast 2%, Pf growth 48h inconclusive, HCV inhibitor 20%, HCMV inh -6 and Pf growth 96h -11%.
O=C(NC1CCCc2ccccc21)c1cccc(Br)c1 (stereo not given) was read as Sm TGR inh -8%, SARS PLP yeast -9%, Pf growth 48h -29%, HCV inhibitor -2%, HCMV inh -78* and Pf growth 96h inconclusive.
Screening COc1ccccc1-c1cccc(-c2nc(C(=O)Nc3nccs3)cc3c2[C@@H](CCO)N(C(=O)CC2CC2)C3)c1 returned HCMV inh -30.
Screening O=c1nc(N/N=C/c2c[nH]c3ccccc23)cn[nH]1 returned Sm TGR inh 15%, SARS PLP yeast 0%, Pf growth 48h 193%, HCV inhibitor 3%, HCMV inh 0 and Pf growth 96h 0.41µM*.
Screening C=C1C(=O)[C@@]23C[C@H]4[C@@H]5[C@@]6(C)CCC[C@@]57[C@@H]2[C@@H](O)[C@@H]1C[C@H]3[C@H]7N4C6 returned HCV inhibitor -45% and HCMV inh -77*.
Screening CCOc1ccc(C2=CSC3=NCCN23)cc1 returned Sm TGR inh -2%, SARS PLP yeast 1%, Pf growth 48h inconclusive, HCV inhibitor -49%, HCMV inh 51 and Pf growth 96h 33%.
Screening CC(C)(C)C(=O)NC1CCN(S(C)(=O)=O)CC1 returned Sm TGR inh -6%, SARS PLP yeast -1%, Pf growth 48h -17%, HCV inhibitor 2%, HCMV inh 5 and Pf growth 96h 12µM*.
For Cc1cc(N2CCN(C)CC2)nc2ccc(NC(=S)NCCC(C)C)cc12 the results were Sm TGR inh inconclusive, SARS PLP yeast -2%, Pf growth 48h 10%[0.00184 µM], HCV inhibitor inconclusive, HCMV inh inconclusive and Pf growth 96h -25%.
COc1ccc(/C(O)=C2\C(=O)C(=O)N(CCN3CCOCC3)C2c2ccccc2OC)cc1 (stereo not given) was read as Sm TGR inh -10%, SARS PLP yeast 11%, Pf growth 48h 7%, HCV inhibitor 2%, HCMV inh -32 and Pf growth 96h -13%.
C[C@]12CCC(=O)C[C@@H]1CC[C@@H]1[C@@H]2CC[C@]2(C)[C@@H](C(=O)COC(=O)CCC(=O)O)CC[C@@H]12 was read as Sm TGR inh 0%, SARS PLP yeast -2%, Pf growth 48h -13%, HCV inhibitor 18%, HCMV inh -61*! and Pf growth 96h -19%.
`CC(=O)c1csc(COc2ccc(Cl)cc2)n1` gave Sm TGR inh -8%, SARS PLP yeast -1%, Pf growth 48h 88%, HCV inhibitor -5%, HCMV inh 2 and Pf growth 96h 132%.
COC(=O)C1=C(c2ccccc2)C[C@@H]2CC[C@H]1N2C(=O)NCc1cccc2ccccc12 was read as HCV inhibitor -23% and HCMV inh -9.
Cc1ccc(C)c(-c2ccc(=O)n(Cc3c(F)cccc3Cl)n2)c1 was read as Sm TGR inh -11%, SARS PLP yeast -4%, Pf growth 48h -21%, HCV inhibitor inconclusive, HCMV inh inconclusive and Pf growth 96h inconclusive.
Screening COCCNc1ncnc2c1ncn2[C@H]1CN(Cc2ccco2)C[C@@H](CO)O1 returned HCMV inh 4.
CC1(C)CSC(=NCc2ccccc2)N1 was read as Sm TGR inh -3%, SARS PLP yeast -1%, Pf growth 48h 18%, HCV inhibitor 10µM*, HCMV inh -25 and Pf growth 96h -14%.
`COC(=O)C1=C(c2ccc3ccccc3c2)C[C@@H]2CC[C@H]1N2C(=O)NCC1CC1` gave Sm TGR inh inconclusive, SARS PLP yeast -3%, Pf growth 48h 3.3µM*, HCV inhibitor inconclusive, HCMV inh -40 and Pf growth 96h inconclusive.
c1ccc(-c2csc3ncnc(NCC4COc5ccccc5O4)c23)cc1 (stereo not given) was read as Sm TGR inh 0%, SARS PLP yeast 4%, Pf growth 48h inconclusive, HCV inhibitor 0.56µM*, HCMV inh -88* and Pf growth 96h inconclusive.
Screening COC(=O)c1c(-c2c(Cl)cccc2Cl)noc1NC(=O)NN1CCOCC1 returned Sm TGR inh 3%, SARS PLP yeast 2%, Pf growth 48h 13µM*, HCV inhibitor -3%, HCMV inh 16 and Pf growth 96h 1.3µM*.
Screening COC(=O)c1c(-c2ccc(C)cc2)csc1NC(=S)NC(=O)c1cc(OC)cc(OC)c1 returned Sm TGR inh -3%, SARS PLP yeast -19%, Pf growth 48h inconclusive, HCV inhibitor 25%, HCMV inh 18 and Pf growth 96h 8.3µM*.
c1ccc(CSc2ncnc3sccc23)cc1 was read as Sm TGR inh -11%, SARS PLP yeast -2%, Pf growth 48h 9%, HCV inhibitor -20%, HCMV inh 35 and Pf growth 96h -24%.
Screening N#Cc1c(-c2ccccc2)ccn(Cc2cccc(Cl)c2)c1=O returned Sm TGR inh -14%, SARS PLP yeast 2%, Pf growth 48h inconclusive, HCV inhibitor -21%, HCMV inh 67 and Pf growth 96h 13µM*.
